Reference: PubChem BioAssay AID488969 (Vanderbilt High Throughput Screening Facility, 2010)
Over roughly 110,000 compounds, “z-score” has its median near -0.1; the highest 2% begin near 2. Shown is part of a subset that was picked to be rich in the highest values. Calls of active or inactive are those of the source.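 How the source made its calls: active means z-score in the third read window above 3 or below -3; inactive means the rest.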

Molecular target: Metabotropic glutamate receptor 8 (Rattus norvegicus) (UniProt P70579)
Sequence (P70579 whole entry, looked up): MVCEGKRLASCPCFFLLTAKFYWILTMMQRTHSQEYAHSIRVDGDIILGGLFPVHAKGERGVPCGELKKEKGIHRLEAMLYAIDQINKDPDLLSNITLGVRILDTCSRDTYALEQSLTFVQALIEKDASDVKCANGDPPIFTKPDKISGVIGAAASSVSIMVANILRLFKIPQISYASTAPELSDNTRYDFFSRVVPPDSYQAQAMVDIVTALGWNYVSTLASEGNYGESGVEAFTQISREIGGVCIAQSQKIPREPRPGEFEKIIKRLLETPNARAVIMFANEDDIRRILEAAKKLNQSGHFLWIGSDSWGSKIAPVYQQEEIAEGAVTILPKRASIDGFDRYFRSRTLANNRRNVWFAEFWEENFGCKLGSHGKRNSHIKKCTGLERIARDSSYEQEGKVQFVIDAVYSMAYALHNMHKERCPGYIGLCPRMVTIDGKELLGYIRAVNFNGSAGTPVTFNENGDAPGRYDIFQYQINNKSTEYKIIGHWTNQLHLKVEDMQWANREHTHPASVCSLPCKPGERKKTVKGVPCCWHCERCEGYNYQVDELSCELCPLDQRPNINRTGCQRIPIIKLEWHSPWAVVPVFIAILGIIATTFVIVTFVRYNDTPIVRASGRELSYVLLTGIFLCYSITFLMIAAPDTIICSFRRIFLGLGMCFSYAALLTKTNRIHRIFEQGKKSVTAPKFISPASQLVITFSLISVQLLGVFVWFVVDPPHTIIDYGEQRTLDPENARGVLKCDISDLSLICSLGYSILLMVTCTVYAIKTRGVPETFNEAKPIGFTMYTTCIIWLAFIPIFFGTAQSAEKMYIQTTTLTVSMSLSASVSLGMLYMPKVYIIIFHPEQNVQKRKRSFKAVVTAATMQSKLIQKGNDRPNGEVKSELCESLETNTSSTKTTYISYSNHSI
Assay: rat mGluR8 modulators via GIRK flux, primary screen, cell-based, thallium flux, HTS (AID 488969)
Settings: HEK293 rat mGluR8, GIRK (G protein-gated inwardly rectifying potassium channel) thallium flux, FluoZin2; at 10 µM; stronger effect = higher value; submaximal glutamate (EC20) added with thallium

SMILES	z-score
COc1ccccc1N1CCN(C(=O)CCCN2C(=O)c3cccc4cccc(c34)C2=O)CC1	-0.334
CCOC(=O)Cc1csc(NC(=S)NC(=O)c2ccc(Cl)cc2)n1	2.1
Nc1n[nH]c(-c2ccccc2)n1	0.189
CCC(=O)N1c2ccc(C)cc2C2=NNC(=S)NC21O (centres undefined)	3.09 (active)
Cc1ccc(SC(C)C(=O)Nc2ccc(S(=O)(=O)N3CCOCC3)cc2)cc1 (centres undefined)	6.05 (active)
CCOc1c2ccc(C(=O)NCc3ccc4c(c3)OCO4)cc2nn1CCOC	-0.276
O=C(O)c1cc(S(=O)(=O)Nc2ccccc2C(=O)O)ccc1O	-0.576
CCc1cccc(NC(=O)CSC2=NS(=O)(=O)c3ccccc32)c1	3.52 (active)
CCn1c(-c2cc3ccccc3cc2O)n[nH]c1=S	2.62
O=C1CCSc2ccc(Cl)cc2N1Cc1ccc(Cl)cc1	-0.366
Cc1ccc(NC(=O)COC(=O)CNC(=O)c2ccc(Br)cc2)c(C)c1	-0.336
COCCCNS(=O)(=O)c1ccc(OC)c(Cl)c1Cl	0.284
CN(C)CCSc1nc(-c2ccccc2)nc2c1COC(C)(C)C2	-0.143
Cc1ccc(NC(=S)N2CCOCC2)cc1	-0.0267
O=C(Nc1ccccc1)C(=O)Nc1ccccn1	-0.125
CNS(=O)(=O)c1ccc(NC(=O)c2nc3nc(C)cc(C(F)F)n3n2)cc1	-0.548
O=C(c1cccc(-n2cnnn2)c1)N1CCOCC1	-0.145
CN(Cc1ccccc1F)c1nc(-c2cccs2)nc2ccccc12	0.11
CCCCN(CCCC)S(=O)(=O)c1ccc(C(=O)Nc2nnc(COC)o2)cc1	1.03
O=C1OCCC1Sc1nc2ccccc2n1Cc1ccccc1 (centres undefined)	-1.37
COc1ccc(C(=O)NC(=O)N2CCCCC2)cc1	0.975
Cc1sc2nc(C(C)C)nc(SCC(=O)NCc3ccco3)c2c1C	17 (active)
O=C(CCCCCn1c(=S)[nH]c2ccc(Br)cc2c1=O)NCC1CCCO1 (centres undefined)	1.92
Cc1cc(Nc2ccccc2)n(-c2ccccc2)n1	0.00239
CC1CCN(C(=S)NC2CCCCC2)CC1	-0.176
N=c1c2c3c(sc2ncn1CCCO)CCCC3	-0.123
CN1CCN(C(=O)CN(c2cccc(Cl)c2)S(=O)(=O)c2ccccc2)CC1	-0.681

SMILES	z-score
COc1cccc(CNCCSc2nnnn2C)c1OC	0.709
O=c1c2ccc(Cl)cc2[nH]c(=S)n1Cc1cccnc1	2.08
CN(Cc1ccccc1)C(=O)CCn1c(=O)oc2ccccc21	2.02
Cc1csc(NC(=O)CSCC(=O)Nc2ccccc2)n1	0.462
Cc1ccc(C)c(N2CCN(c3ccc(N4C(=O)COCC4=O)cc3[N+](=O)[O-])CC2)c1	-0.128
CC(=O)Nc1nc2ccc(C(=O)NC3CCCCC3)cc2s1	-0.32
O=C(CCN1C(=O)COc2ccccc21)NCCCN1CCc2ccccc2C1	7.6 (active)
Cn1c2ccccc2c2cc(C(=O)NNS(=O)(=O)c3ccc(F)cc3)sc21	5.09 (active)
O=C(NNC(=O)C1CCCO1)c1ccc(F)cc1 (centres undefined)	-0.154
CC1CCN(C(=O)CSc2nc3ccccc3c(=O)n2Cc2ccc3c(c2)OCO3)CC1	2.16
COc1cccc(-c2nnc(Nc3nc4c(F)cccc4s3)o2)c1	17.4 (active)
S=c1[nH]nc(-c2ccccn2)n1/N=C/c1ccc(Br)s1	5.6 (active)
CCN1CCN(CCCNC(=O)c2cc3c(=O)[nH]c4ccccc4c3s2)CC1	0.477
CC(C)NC(=S)NC(=O)/C=C/c1cccc2ccccc12	0.214
CC(C)=CCC/C(C)=C/C=N/NC(=O)c1ccccc1[N+](=O)[O-]	-0.0423
CCOC(=O)c1nnn(CC(=O)Nc2cccc(Cl)c2C)c1C(=O)OCC	2.12
O=C1CC(c2ccncc2)c2cc3c(cc2N1)OCO3 (centres undefined)	0.106
COc1ccc(-c2nnc(NC(=O)c3ccc(S(=O)(=O)N4COCC4(C)C)cc3)o2)cc1	1.22
CC1=CC(C)(C)N(C(=O)c2ccccc2)c2ccc(C)cc21	-0.576
CCOC(=O)c1ccc(N/C=C2/CCCC(C)C2=O)cc1 (centres undefined)	0.315
O=C(COc1ccc(Cl)cc1Cl)NC(=O)N1CCCCC1	1.09
C=CCn1c(SCc2c(C)noc2C)nc2sc3c(c2c1=O)CCC(C)C3 (centres undefined)	2.65
COC(=O)C1=C(C)N(CCc2ccc(OC)cc2)C(=O)C1	2.28
CCOc1cccc(OCCCCN2CCOCC2)c1	-0.982
CCCCN1C(=S)SC(C)(C)C1/[N+]([O-])=C/c1cccnc1 (centres undefined)	-0.00445
Cc1cc(C)nc(N/N=C/c2ccccc2OCc2cccc(Br)c2)n1	-0.027
COC(=O)c1ccc2nc(Nc3nc4c(F)cc(F)cc4s3)sc2c1	1.56

SMILES	z-score
CN(C(=O)COC(=O)CNC(=O)c1sc2ccccc2c1Cl)c1ccccc1	-0.854
CCc1ccc(C(C)NC(=O)c2cc(C)oc2C)cc1 (centres undefined)	-0.386
O=C(NNC(=S)NC(=O)c1cccnc1)c1ccc(Cl)cc1	0.171
COc1nnc(-c2ccc(N3CCCCC3)c(NC(=O)C3CCCCC3)c2)c2ccccc12	-0.3
Cc1cc(C(=O)N2CCN(CCc3ccccc3)CC2)no1	8.2 (active)
N#Cc1c(N2CCN(C(=O)c3ccccc3Cl)CC2)nc(-c2ccccc2)c2c1CCCC2	-0.453
Cc1ccc(C)c(-n2cc(-c3ccc(Cl)cc3)nc2SCC(=O)NC2CCS(=O)(=O)C2)c1 (centres undefined)	-0.524
Cc1cc(OCc2nc(-c3cccs3)no2)cc(C)c1Cl	0.00195
COCc1nnc(NC(=O)c2ccc(S(=O)(=O)N3CCCCCC3)cc2)o1	-0.164
CN(C)C(=O)C(=O)c1c(-c2ccccc2)cc2ccccn12	-0.294
O=C(NC(=S)N1CCOCC1)c1ccc([N+](=O)[O-])cc1	0.875
CC(=O)c1cccc(NC(=O)COC(=O)c2cccc(N3C(=O)c4ccccc4C3=O)c2)c1	0.155
Cc1ccc(S(=O)(=O)N2CCN(S(=O)(=O)c3ccc(C)cc3)C2)cc1	-0.481
CC1(C)CC(=O)CC(=Nc2ccc(C(=O)O)cc2)C1	2.15
COc1ccccc1S(=O)Cc1ccc(C(=O)NCc2ccccc2Cl)o1 (centres undefined)	-0.228
CCc1nnc(NC(=O)CSc2nnc(-c3ccncc3)n2C)s1	-1.78
CC1=C/C(=N\OS(=O)(=O)c2ccccc2)C(C)=CC1=O	-0.189
CS(=O)(=O)N(CC(=O)N1CCN(c2ccccc2)CC1)c1cc(C(F)(F)F)ccc1Cl	-0.525
Cc1cc2nc(CCN(Cc3cccnc3)C(=S)Nc3ccccc3)[nH]c2cc1C	0.259
O=C(CSc1nc2ccccc2c(=O)n1-c1ccccc1)N1CCCC1	-0.689
C/C(=N\NC(=O)c1ccc(OC2CCCC2)cc1)c1ccc(C)s1	1.05
O=c1[nH]c(/C(Cl)=C/c2cccc(C(F)(F)F)c2)nc2cc(Cl)ccc12	-0.0389
N#C/C(=C/c1ccc(N2CCCC2)c([N+](=O)[O-])c1)c1nc2ccccc2[nH]1	0.0678
CCn1c(=NC(=O)c2ccc(N3C(=O)CCC3=O)cc2)sc2c(OC)ccc(OC)c21	-0.536
CN(C(=O)c1ccccc1Cl)C1CCCCC1	0.549
